Among the data in PubChem BioAssay (NCI) are growth values, retold here.

The assay concerns HL-60(TB) leukemia. Description: NCI-60 one-dose screen, 48 h (100 = growth as untreated, 0 = no growth, -100 = all killed). As to conditions: 10 µM unless noted.

Compounds without any hit were thinned out: in the full panel of roughly 83,000, 20% have a hit.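 Treatment: one concentration, 48 hours, 96-well format. Scoring: percent growth, with anything below 10 considered active.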 Values without a mark were called inactive. Activity calls are given as the source filed them.

`Cc1ccc(C(=O)c2ccc(CC(=O)N=Nc3c(O)[nH]c4ccc(OC(F)(F)F)cc34)n2C)cc1`: the growth is 94.6%.
The same measure for `COc1ccc(Nc2nn3c(SCC(=O)c4ccc(C)cc4)nnc3s2)cc1`: 86%.
Regarding `CCCCCCN=C(N)CCCCCCCCCCC(N)=NCCCCCC`, the growth was 55.1%.
With `O=C(CCCl)OCCOc1ccccc1`, the growth is 101%.
Turning to `Cc1ccc(C2SCC(=O)N2Cc2ccccc2)cc1` (centres undefined), the growth is 96.1%.
Then `COC(=O)/C=C1\SC(=Nc2ccc(C(F)(F)F)cc2)N(CCc2c[nH]c3ccccc23)C1=O`, with -55.4% (active); and `Cc1cccc2c(=O)c3c(sc12)c(NCCN)nc1ccccc13`, with -62.7% (active); and `COc1ccc(-n2nc(C)c3c(Nc4ccc(NC(=O)Nc5c(Cl)cccc5Cl)cc4)ncnc32)cc1`, with 97.8%.
Consider `NC1=CC(=O)C(=O)c2ccccc21`, for which the growth is 39.2%.
Take `c1cc(C2CCCCC2)ccc1-c1cnc2nonc2n1`: the growth is -27.3% (active).
Regarding `CC1OC(n2c3ccccc3c3c4c(c5c6ccccc6[nH]c5c32)C(=O)N(CCN[C@H]2CCC[C@@H]2N)C4=O)CC(O)C1O` (some centres undefined), the growth is 54.3%.
On to `N#Cc1c(-c2ccccc2)nc(SCC(O)CN2CCOCC2)nc1N1CCOCC1` (centres undefined), for which the growth is 72.2%.
In the case of `C1Cc2onc(-c3noc4c3CCC4)c2C1`, the growth was 103%.
With `OCCn1cc(-c2nc(-c3c[nH]c4ncccc34)cs2)c2cc(F)ccc21`, the growth is 60.3%.
Regarding `COc1ccc(Cn2c(Br)c3c(c2Br)-c2nc(N)sc2CC3)cc1`, the growth is -16% (active).
Then `CCOC(=O)C(=CNc1ccccc1Cl)C(=O)OCC`, with 86.4%; and `CN(C)c1ccc(-n2nc3ccccc3n2)cc1`, with 90.5%; and `CC1=C2C(=C[C@@](C)(CO)[C@@H]2OC(=O)N(C)CCN(C)C(=O)OC(C)(C)C)C(=O)[C@](C)(O)C12CC2`, with 46.1%.
As to `COc1ccc(C2CC(c3ccc4c(c3)OCO4)=Nc3c(N)ncnc3N2)cc1` (centres undefined), the growth was 99.3%.
As for `COc1ccc(CCNC=O)cc1OC`, the growth is 96.9%.
As for `CC(=O)CC1CCCC1c1ccc2ccccc2c1` (centres undefined), the growth is 101%.
Turning to `N#Cc1ccc(O)c(C2=NCC(c3ccccc3)O2)c1` (centres undefined), the growth is 14.5%.
Then `Cn1c(=O)n(C)c2cc(CNCCNc3ccnc4cc(Cl)ccc34)ccc21`, with 35.4%; and `C=CC(=O)Nc1cccc(C)c1Nc1cc(-c2cccnc2Cc2c(C)c(OC)cc(OC)c2C)ncn1`, with -23% (active).
As to `COCCn1cc(-c2csc(-c3cn(C)c4ccc(Br)cc34)n2)c2cccnc21`, the growth was 51.3%.
Turning to `Nc1nc(Cl)cc(NCCCCNc2cc(Cl)nc(N)n2)n1`, the growth was 101%.
With `CCOc1cc(NC(=O)c2ccccc2)c(OCC)cc1N`, the growth is 109%.
As to `COc1ccc(Cc2nnc(Nc3nc4ccccc4s3)s2)cc1`, the growth was -32.7% (active).
Take `C=C1C(=O)O[C@H]2[C@H]1CC/C(COC(=O)c1ccc(Br)cc1)=C\CC[C@@]1(C)O[C@@H]21`: the growth was -45.6% (active).
On to `Cc1c(C(C)(C)O)cn2ncnc(Oc3ccc(NC(=O)Nc4ccc(Cl)c(C(F)(F)F)c4)c(F)c3)c12`, for which the growth was 63.1%.
As to `COC(=O)c1c2c(c[n+]([O-])c1C)C(=O)C=C(NCc1ccccc1)C2=O`, the growth was -49.4% (active).
Regarding `Nc1ccc(-c2ccncc2)cc1NC(=O)N1CCCC1`, the growth is 120%.
On to `Cc1ccc(/C=C2/C(=O)N(C)c3ccc(S(=O)(=O)Nc4ccc(C(C)(C)C)cc4)cc32)s1`, for which the growth was 97%.
As for `CN(C)S(=O)(=O)n1cnc([C@@H]2[C@@H]3C(=O)OC[C@@H]3C[C@]23N=CN(Cc2ccccc2)C3=O)c1`, the growth was 123%.
For the compound `Nc1ccc(N)c2c1C(=O)c1cccc([N+](=O)[O-])c1C2=O`, the growth was 17.8%.
On to `CC1(c2ccccc2)CO1` (centres undefined), for which the growth is 105%.
On to `COc1cccc(/C=C/C(=O)Nc2cc(OC)c3c(c2)OCO3)c1`, for which the growth is 78%.
The same measure for `COc1cccc(C(c2cc3c(cc2O)OCO3)N2CCOCC2)c1OC` (centres undefined): 97.1%; for `Cc1ccccc1C1N=C2Oc3ccccc3C=C2C(=O)N1` (centres undefined): 2.2% (active); for `CCCCOCC(=O)NC(NP(=O)(N(C)C)N(C)C)C(Cl)(Cl)Cl` (centres undefined): 100%.
With `COc1ccc(/C=C/C(=O)c2ccc(-n3cc(CN4CCN(c5cc6c(cc5F)c(=O)c(C(=O)O)cn6C5CC5)CC4)nn3)cc2)cc1OC`, the growth is 45.1%.
On to `O=C(c1ccccc1)c1ccccc1-c1ccccc1`, for which the growth was -4.58% (active).
Then `Oc1ccc(O)cc1`, with 48.4%; and `Sc1ccc(Nc2c3ccccc3nc3ccccc23)cc1`, with 31.7%.
Regarding `Brc1ccc(-c2nc3ccccc3s2)cc1`, the growth was 99.6%.
As for `Cc1c(O)cc(-c2cnc(Nc3ccccc3)s2)c(O)c1C`, the growth was 101%.
Consider `CC1(C)CC(=O)C=C(N)C1`, for which the growth was 71.8%.
Regarding `O=C(Nc1ccc2[nH]ncc2c1)c1csc(Nc2ccccc2)n1`, the growth was 9.35% (active).
For the compound `Cn1cnc([N+](=O)[O-])c1S(=O)(=O)Oc1ccccc1`, the growth was 54.3%.
As for `Cc1ccc2c(n1)C(=O)C(Oc1ccc(F)cc1)=CC2=O`, the growth is 54%.
For `Clc1ccc(-c2nnc(Cn3ccnc3)o2)cc1`, the growth was 93.8%.
For the compound `COc1ccc2c(c1)C(=O)/C(=C/c1ncc([N+](=O)[O-])n1C)O2`, the growth is -7.47% (active).
Turning to `CC1=C(C(=O)Nc2ccc(F)cc2)C(c2ccc(C)cc2)C2=C(CC(C)(C)CC2=O)N1` (centres undefined), the growth was 114%.
On to `Cc1ccc(C(=Nc2ccccc2)N=P(c2ccccc2)(c2ccccc2)c2ccccc2)cc1`, for which the growth is -4.41% (active).
Consider `Cc1cc(N2CCN(CC(=O)Nc3ccc4c(ccn4Cc4ccccc4)c3)CC2)nc(N2CCOCC2)n1`, for which the growth is 87.3%.
On to `CCOC(=O)c1ccc(NC(=O)N2CC(C)OC(C)C2)cc1` (centres undefined), for which the growth was 92.8%.
Consider `Cc1c(N2CN3C[C@H](C)N4CN(c5c(C)n(C)n(-c6ccccc6)c5=O)CN5C[C@@H](C)N(C2)C3C54)c(=O)n(-c2ccccc2)n1C` (some centres undefined), for which the growth was -14.5% (active).
In the case of `COc1ccc(-c2n[nH]nc2-c2cc(OC)c3c(c2)OCO3)cc1`, the growth is -38.2% (active).
On to `CCCCCCCCC/C(=N\NC(=O)c1ccncc1)c1ccc(O)c(O)c1O`, for which the growth was 0.166% (active).
Then `CC(=O)Cc1ccccn1`, with 85.4%; and `O=C(NNc1nc(Cl)nc(N2CCN(C(c3ccccc3)c3ccccc3)CC2)n1)c1ccccc1`, with -22.5% (active); and `CCOc1ccc(Br)cc1/C=C(\C#N)c1ccc([N+](=O)[O-])cc1`, with 91.6%.
`Nc1ccn(Cc2nnc(CCC(=O)c3nc4ccccc4[nH]3)o2)c(=O)n1`: the growth was 80.5%.
Regarding `O=S(=O)(Nc1cc(Sc2cccc3cccnc23)c(O)c2ccccc12)c1ccc(F)cc1`, the growth is -21.9% (active).
